Our source for the growth values is PubChem BioAssay (NCI).

Compounds without any hit were thinned out: in the full panel of roughly 83,000, 20% have a hit.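 Growth was measured after 48 h exposure to one concentration of compound in 96-well plates. Values under 10 count as active.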 A number with no mark means an inactive call. Active and inactive are the calls of the source.

Assay in all cases: NCI-60 one-dose screen, 48 h (100 = growth as untreated, 0 = no growth, -100 = all killed)
Assay [1] has as its system SR leukemia. The following applies: 10 µM unless noted.
In assay [2] the test system is RPMI-8226 leukemia. The conditions noted are these: 10 µM unless noted.
Assay [3] concerns OVCAR-8 ovarian. The conditions noted are these: 10 µM unless noted.
Assay [4] has as its system OVCAR-5 ovarian. The conditions noted are these: 10 µM unless noted.
The test system of assay [5] is SK-OV-3 ovarian. The conditions noted are these: 10 µM unless noted.
The subject of assay [6] is IGROV1 ovarian. The conditions noted are these: 10 µM unless noted.
The subject of assay [7] is OVCAR-3 ovarian. The following applies: 10 µM unless noted.
The test system of assay [8] is HS 578T breast. The conditions noted are these: 10 µM.
In assay [9] the test system is NCI/ADR-RES ovarian. The following applies: 10 µM unless noted.
Assay [10] deals with T-47D breast. The conditions noted are these: 10 µM unless noted.
Assay [11] relates to BT-549 breast. The conditions noted are these: 10 µM unless noted.
Assay [12] deals with MDA-MB-435 melanoma. The conditions noted are these: 10 µM unless noted.
Assay [13] relates to MCF7 breast. The following applies: 10 µM unless noted.
The subject of assay [14] is HCT-116 colon. The conditions noted are these: 10 µM unless noted.
Assay [15] relates to HCC-2998 colon. The following applies: 10 µM unless noted.
For assay [16], the system named is KM12 colon. The following applies: 10 µM unless noted.
Assay [17] deals with OVCAR-4 ovarian. The conditions noted are these: 10 µM unless noted.
Assay [18] has as its system SW-620 colon. The conditions noted are these: 10 µM unless noted.

As to `CC(COC(=O)c1ccccc1)N1CC2CCC(C1)O2` (stereo not given), the growth in assay [1] is 93.2%; in assay [2], 99.1%; in [3], 93.9%; in assay [4] it was 101%; in assay [5], 96.1%; in assay [6], 113%. Further, the growth in [7] was 104%; in [8], 105%; in assay [9], 111%; in assay [10] it was 103%; in assay [11] it was 105%; in assay [12] it was 98.1%. Further, the growth was 102% in [13], 106% in [14], 110% in assay [15] and 109% in assay [16].

With `CCCc1cc2c(cc1CN(Cc1cc3c(cc1CCC)OCO3)C(=N)OCC)OCO2`, the growth in assay [1] is 91.2%; in assay [2], 55.2%; in [3], 82.4%; in assay [17], 77.9%; in [5], 92.7%; in assay [6], 63.3%. Besides, the growth is 69.1% in assay [7]; 73.1% in assay [8]; 91.2% in assay [9]; 84.7% in assay [10]; 80.4% in [11]; 103% in assay [12]. For the same molecule, the growth in assay [18] was 81%; in assay [13], 86.5%; in [14], 41.2%; in assay [15], 90.5%; in [16], 92.8%.

Regarding `COc1cc(/C=C2\C(=O)Nc3ccc(N(C)C)cc32)cc(OC)c1OC`, the growth was 19.1% in assay [1]; 14.3% in assay [2]; 71.1% in [4]; 45.5% in assay [5]; 16.6% in [6]; -18.2% (active) in assay [8]. For the same molecule, the growth in assay [9] was 0.228% (active); in assay [10], 34.3%; in assay [11] it was 6.82% (active); in [12], -37.7% (active); in [18], 8.08% (active); in assay [13] it was 12%. The growth was 13.7% in assay [14] and 49.1% in assay [15].

With `Cc1c(-c2ccc(-c3ccccc3F)cc2)nc2ccc(F)cc2c1C(=O)O`, the growth is 23.4% in assay [1]; 23.3% in [2]; 34.8% in [4]; 75.1% in assay [17]; 65.1% in [5]; 44.6% in assay [6]. The growth in [7] was 55.9%; in assay [8] it was 67%; in [9], 49.6%; in assay [10] it was 59.2%; in [11], 45.5%; in assay [12], 34.9%. Also, the growth is 38.9% in assay [18], 28.4% in assay [13], 21% in assay [14] and 37.7% in assay [15].

Regarding `CCN(C)CCCOc1ccc(/C(=C(\C)Cc2cccc(OC)c2)c2ccc(OC(C)=O)cc2)cc1`, the growth in assay [1] is -8.45% (active); in [2], 102%; in assay [3], 105%; in assay [17] it was 103%; in assay [5], 93.7%; in [6], 102%. In addition, the growth in assay [7] was 105%; in [8], 94%; in [9], 101%; in assay [10], 75.6%; in assay [11], 92.3%; in assay [12], 97.1%. Moreover, the growth in assay [18] is 106%; in [13] it was 51.4%; in [14], 99.7%; in assay [15], 101%; in assay [16], 106%.

In the case of `O=C(N=Nc1c(Cl)c(O)c2ccccc2c1O)C(=O)Nc1cccc(C(F)(F)F)c1`, the growth in assay [1] was 32.2%; in assay [3], 83.6%; in assay [4] it was 118%; in assay [17], 66.9%; in assay [5], 89.6%; in assay [6], 39.3%. Besides, the growth was 24.7% in [7]; 83.8% in [8]; 71% in assay [9]; 44.9% in [10]; 69% in assay [11]; -29.3% (active) in assay [12]. Besides, the growth is 63.6% in assay [18]; -4.71% (active) in [13]; 33.1% in assay [14]; 96.2% in [15]; 53.6% in assay [16].

Take `CCn1c(CN2CCN(Cc3ccccc3)CC2)nc2cc(NC(=O)c3cccs3)ccc21`: the growth is -9.71% (active) in assay [1]; -27.6% (active) in assay [2]; -61.8% (active) in [3]; -51.2% (active) in assay [17]; -95.1% (active) in assay [5]; -83% (active) in [6]. Besides, the growth in assay [7] was -94.5% (active); in assay [8], -25.3% (active); in [11], -30.9% (active); in [12], -89% (active); in assay [13], -88.1% (active); in assay [14] it was 0.264% (active). The growth was -88.9% (active) in [15] and -93.5% (active) in assay [16].

Consider `NC(N)=N/N=C\c1cccc(OCc2ccccc2)c1`, for which the growth is 19.4% in assay [1]; 69.6% in assay [2]; 89.3% in assay [3]; 64.3% in assay [17]; 81.6% in assay [5]; 74.7% in [6]. Further, the growth in assay [7] was 79.1%; in assay [9] it was 76.5%; in assay [10], 26.6%; in [11] it was 94.1%; in assay [12] it was 35.1%; in [18], 36%. In addition, the growth was 47.2% in assay [13], 41.9% in assay [14], 4.51% (active) in [15] and 68.3% in assay [16].

Turning to `CC(C)(C)c1ccc(Cn2c(-c3nonc3N)nc3ccccc32)cc1`, the growth in [1] was 28.2%; in assay [2], 61.9%; in [3], 80.1%; in assay [5], 61%; in assay [6] it was 66.6%; in [7], 69%. Besides, the growth in assay [8] was 85.1%; in [9], 75.8%; in assay [10] it was 53.6%; in assay [11], 90.2%; in [12], 8.66% (active); in assay [18], 51.5%. Further, the growth in [13] was 35.5%; in assay [14] it was 62.6%; in assay [15], 77.7%; in [16] it was 59.4%.

Regarding `Clc1ccc2c(c1)-c1ccccc1C1=NCCN12`, the growth in [1] was 8.25% (active); in [2] it was 33%; in assay [4], 41.2%; in assay [17], 44.4%; in assay [5], 36.9%; in [6] it was 24.3%. Also, the growth in [7] is 41.1%; in [8] it was 58.4%; in assay [9], 26.3%; in [10], 29.6%; in assay [11] it was 71.5%; in [12], 29.4%. Also, the growth in [18] is 22.5%; in assay [13], 10.6%; in assay [14], 21%; in [15], 40.7%; in assay [16], 33.3%.
